Source: PubChem BioAssay (EPA / NIEHS)
More than one record can exist for a structure, and the calls need not agree. Activity calls are given as the source filed them. Rule for the calls: active = hit-call score of the fitted dose curve at least 0.9, where 1 is the maximum; inactive = score below 0.9.

Legend:
[1] = read-out: Vascular cell adhesion molecule 1 (VCAM1), VCAM1 (gene 7412); assay: BSK_hDFCGF_VCAM1: BioMAP Diversity Plus: hDFCGF Assay for Vascular cell adhesion molecule 1 (VCAM1) Biomarker Activity (AID 2283065); settings: primary human foreskin fibroblasts; actives raise or lower the signal;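 for AC50: VCAM-1 protein level quantified by ELISA after 24 h chemical exposure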
Method in brief: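 Measured after 24 h chemical treatment of primary human skin fibroblasts, VCAM-1 was detected by ELISA and concentration-response analysed in both directions versus DMSO vehicle.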

[2] = read-out: Plasminogen activator inhibitor-1 (PAI1), SERPINE1 (gene 5054); assay: BSK_hDFCGF_PAI1: BioMAP Diversity Plus: hDFCGF Assay for Plasminogen activator inhibitor-1 (PAI1) Biomarker Activity (AID 2283066); settings: primary human foreskin fibroblasts; actives raise or lower the signal
Method in brief: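 ELISA readout of PAI-1 from primary human skin fibroblast cultures, 24 h after compound addition. Gain or loss of signal was fitted bidirectionally against DMSO baseline.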

[3] = read-out: Intercellular Adhesion Molecule 1 (ICAM1), ICAM1 (gene 3383); assay: BSK_KF3CT_ICAM1: BioMAP Diversity Plus: KF3CT Assay for Intercellular Adhesion Molecule 1 (ICAM1) Biomarker Activity (AID 2283067); settings: primary human keratinocytes with fibroblasts; actives raise or lower the signal
Method in brief: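 Bidirectional curve fitting against a DMSO baseline was applied to ICAM-1 ELISA signal from primary human skin co-cultures harvested 24 h after treatment, with SRB staining of parallel wells for overt cytotoxicity.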

[4] = read-out: Interferon-gamma inducible Protein 10 (IP10), CXCL10 (gene 3627); assay: BSK_KF3CT_IP10: BioMAP Diversity Plus: KF3CT Assay for Interferon-gamma inducible Protein 10 (IP10) Biomarker Activity (AID 2283068); settings: primary human keratinocytes with fibroblasts; actives raise or lower the signal
Method in brief: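 Signal is secreted/surface IP-10 by ELISA in a human primary skin co-culture of keratinocytes and foreskin fibroblasts, taken 24 h post-dosing; DMSO served as negative control.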

[5] = BSK_KF3CT_SRB: Viability Assessment in the BioMAP Diversity Plus: KF3CT Assay (AID 2283069); settings: primary human keratinocytes with fibroblasts;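 note: total protein by sulforhodamine B staining as a cytotoxicity measure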
Method in brief: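 Cytotoxicity was gauged by SRB staining (0.1% SRB, 10% TCA fixation, 560 nm) of parallel cultures at 24 h. The cells were primary human skin keratinocytes co-cultured with fibroblasts, and activity was fitted in both directions against DMSO.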

[6] = read-out: Interleukin-1 alpha (IL1a), IL1A (gene 3552); assay: BSK_KF3CT_IL1a: BioMAP Diversity Plus: KF3CT Assay for Interleukin-1 alpha (IL1a) Biomarker Activity (AID 2283070); settings: primary human keratinocytes with fibroblasts; actives raise or lower the signal
Method in brief: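 IL-1a was detected by ELISA 24 h after chemical treatment of a co-culture of human skin keratinocytes and foreskin fibroblasts. Gain or loss of signal was fitted against the DMSO baseline.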

[7] = read-out: TIMP metallopeptidase inhibitor 2 (TIMP2), TIMP2 (gene 7077); assay: BSK_KF3CT_TIMP2: BioMAP Diversity Plus: KF3CT Assay for TIMP metallopeptidase inhibitor 2 (TIMP2) Biomarker Activity (AID 2283071); settings: primary human keratinocytes with fibroblasts; actives raise or lower the signal
Method in brief: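 ELISA readout of TIMP-2 in keratinocyte plus foreskin fibroblast co-cultures (human skin primary cells), 24 h post-dose. Gain or loss of signal fitted relative to DMSO.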

[8] = read-out: Transforming growth factor beta 1 (TGFb1), TGFB1 (gene 7040); assay: BSK_KF3CT_TGFb1: BioMAP Diversity Plus: KF3CT Assay for Transforming growth factor beta 1 (TGFb1) Biomarker Activity (AID 2283072); settings: primary human keratinocytes with fibroblasts; actives raise or lower the signal
Method in brief: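 Read-out: ELISA for TGF-b1 in keratinocyte/foreskin fibroblast human skin co-culture, 24 h after dosing; bidirectional curve fit vs DMSO baseline; gain or loss of signal scored.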

[9] = read-out: C-C motif chemokine 2 (Homo sapiens) (UniProt P13500); assay: BSK_KF3CT_MCP1: BioMAP Diversity Plus: KF3CT Assay for Monocyte Chemoattractant Protein 1 (MCP1/CCL2) Biomarker Activity (AID 2283073); settings: primary human keratinocytes with fibroblasts; actives raise or lower the signal
Method in brief: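 Biomarker MCP-1 is measured by ELISA in primary human keratinocytes co-cultured with foreskin fibroblasts, 24 h after chemical treatment; DMSO serves as the negative control and activity baseline.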

[10] = read-out: Matrix Metallopeptidase 9 (MMP9), MMP9 (gene 4318); assay: BSK_KF3CT_MMP9: BioMAP Diversity Plus: KF3CT Assay for Matrix Metallopeptidase 9 (MMP9) Biomarker Activity (AID 2283074); settings: primary human keratinocytes with fibroblasts; actives raise or lower the signal;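 for AC50: MMP9 protein level quantified by ELISA in the co-culture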
Method in brief: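 MMP-9 quantified by ELISA after 24 h chemical treatment of primary human skin keratinocyte/fibroblast co-cultures; gain or loss fitted against DMSO, with parallel SRB staining (0.1% SRB, 560 nm) for overt cytotoxicity.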

[11] = read-out: urokinase plasminogen activator (uPA), PLAU (gene 5328); assay: BSK_KF3CT_uPA: BioMAP Diversity Plus: KF3CT Assay for urokinase plasminogen activator (uPA) Biomarker Activity (AID 2283075); settings: primary human keratinocytes with fibroblasts; actives raise or lower the signal
Method in brief: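 ELISA read-out of uPA 24 h after dosing human skin keratinocytes co-cultured with foreskin fibroblasts. Signal change fitted both ways relative to DMSO; sulforhodamine B on parallel cultures marks overt cytotoxicity.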

[12] = read-out: CD40, CD40 (gene 958); assay: BSK_LPS_CD40: BioMAP Diversity Plus: LPS Assay for CD40 Biomarker Activity (AID 2283076); settings: primary human HUVEC with PBMC; actives raise or lower the signal
Method in brief: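 Using a multiplexed primary human co-culture (umbilical vein endothelium plus PBMC), CD40 was read by ELISA 24 h after dosing, with cytotoxicity tracked by sulforhodamine B staining of parallel cultures and activity fitted bidirectionally versus DMSO.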

[13] = BSK_LPS_SRB: Viability Assessment in the BioMAP Diversity Plus: LPS Assay (AID 2283079); settings: primary human HUVEC with PBMC;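 note: total protein by sulforhodamine B absorbance as a cytotoxicity measure; measured one day after compound addition; fitted in both directions against DMSO so loss or gain of signal counts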
Method in brief: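 Cytotoxicity endpoint in human endothelial–PBMC co-culture: 24 h exposure, then SRB (0.1%) staining, 560 nm read.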

[14] = read-out: Interleukin-1 alpha (IL1a), IL1A (gene 3552); assay: BSK_LPS_IL1a: BioMAP Diversity Plus: LPS Assay for Interleukin-1 alpha (IL1a) Biomarker Activity (AID 2283080); settings: primary human HUVEC with PBMC; actives raise or lower the signal
Method in brief: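 Primary human HUVEC and PBMC co-culture stimulated with LPS is dosed and harvested at 24 h. Both increases and decreases in ELISA-measured IL-1a are scored relative to DMSO.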

[15] = read-out: Monocyte Chemoattractant Protein-1 (MCP1), CCL2 (gene 6347); assay: BSK_LPS_MCP1: BioMAP Diversity Plus: LPS Assay for Monocyte Chemoattractant Protein-1 (MCP1) Biomarker Activity (AID 2283081); settings: primary human HUVEC with PBMC; actives raise or lower the signal;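 for AC50: secreted MCP-1 protein quantified by ELISA in culture supernatant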
Method in brief: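 Values derive from bidirectional fitting against DMSO of ELISA-measured MCP-1 in a human primary endothelial and mononuclear cell co-culture, 24 h after chemical addition under LPS activation.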

[16] = read-out: Macrophage colony-stimulating factor (MCSF), CSF1 (gene 1435); assay: BSK_LPS_MCSF: BioMAP Diversity Plus: LPS Assay for Macrophage colony-stimulating factor (MCSF) Biomarker Activity (AID 2283083); settings: primary human HUVEC with PBMC; actives raise or lower the signal
Method in brief: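 Bidirectional fit versus DMSO of ELISA-measured M-CSF in co-cultured human umbilical vein endothelial cells and PBMC, sampled 24 h after dosing.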

[17] = read-out: Tissue Factor, F3 (gene 2152); assay: BSK_LPS_TissueFactor: BioMAP Diversity Plus: LPS Assay for Tissue Factor Biomarker Activity (AID 2283084); settings: primary human HUVEC with PBMC; actives raise or lower the signal
Method in brief: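 Read-out: CD142 ELISA, 24 h. System: LPS-driven human endothelial/PBMC co-culture. Analysis: up- or down-signal fitted against DMSO.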

[18] = read-out: E-selectin (Homo sapiens) (UniProt P16581); assay: BSK_LPS_Eselectin: BioMAP Diversity Plus: LPS Assay for Eselectin Biomarker Activity (AID 2283077); settings: primary human HUVEC with PBMC; actives raise or lower the signal
Method in brief: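 Dose chemical onto LPS-driven HUVEC/PBMC co-culture; after 24 h, run ELISA for E-selectin; fit up- and down-going responses relative to DMSO control.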

[19] = BSK_LPS_PGE2: BioMAP Diversity Plus: LPS Assay for Prostaglandin E2 (PGE2) Biomarker Activity (AID 2283082); settings: primary human HUVEC with PBMC; actives raise or lower the signal;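 for AC50: secreted prostaglandin E2 measured by ELISA in LPS-stimulated co-culture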
Method in brief: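 ELISA read-out of PGE2 from human umbilical vein endothelial cells co-cultured with peripheral blood mononuclear cells under LPS, 24 h post-dose. Gain or loss of signal scored relative to DMSO baseline.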

[20] = read-out: Interleukin-8 (IL8), CXCL8 (gene 3576); assay: BSK_LPS_IL8: BioMAP Diversity Plus: LPS Assay for Interleukin-8 (IL8) Biomarker Activity (AID 2283078); settings: primary human HUVEC with PBMC; actives raise or lower the signal
Method in brief: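 In this LPS system, chemical-treated human umbilical vein endothelium/PBMC co-cultures were harvested at 24 h for IL-8 ELISA.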

Measured: AC50

Sequence of E-selectin (Homo sapiens) (P16581 whole entry, looked up): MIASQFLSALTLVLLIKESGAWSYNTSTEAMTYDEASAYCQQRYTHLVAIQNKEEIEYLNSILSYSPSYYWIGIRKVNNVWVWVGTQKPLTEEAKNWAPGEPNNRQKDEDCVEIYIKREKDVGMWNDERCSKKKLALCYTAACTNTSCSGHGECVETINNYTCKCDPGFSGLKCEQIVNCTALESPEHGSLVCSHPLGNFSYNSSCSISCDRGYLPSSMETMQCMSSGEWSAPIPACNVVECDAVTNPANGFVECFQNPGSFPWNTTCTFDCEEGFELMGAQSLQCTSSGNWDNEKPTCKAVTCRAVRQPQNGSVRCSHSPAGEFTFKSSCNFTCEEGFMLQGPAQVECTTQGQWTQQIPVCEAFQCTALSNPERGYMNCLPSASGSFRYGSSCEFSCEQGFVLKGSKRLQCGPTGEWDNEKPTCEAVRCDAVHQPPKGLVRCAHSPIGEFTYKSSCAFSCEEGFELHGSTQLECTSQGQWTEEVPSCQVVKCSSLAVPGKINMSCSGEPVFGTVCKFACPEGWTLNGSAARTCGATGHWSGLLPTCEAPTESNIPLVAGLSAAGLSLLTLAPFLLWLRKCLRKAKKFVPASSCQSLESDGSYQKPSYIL

CC(C)(OO)c1ccccc1
active: [1] 28.6 µM | [2] 30.4 µM
not listed: [18] | [19] | [20]
inactive: all other assays above

CCC(C)(C)c1ccc(O)c(C(C)(C)CC)c1
active: [1] 9.33 µM | [2] 7.87 µM | [3] 11.7 µM | [4] 9.69 µM | [5] 7.84 µM | [6] 9.89 µM | [7] 9.47 µM | [8] 8.12 µM | [9] 10.6 µM | [10] 10.3 µM | [11] 7.77 µM | [12] 13.6 µM | [18] 27 µM | [13] 15 µM | [14] 14.3 µM | [15] 25.1 µM | [16] 18.4 µM | [17] 15.9 µM
inactive: [19]

ClC1(Cl)C2(Cl)C3(Cl)C4(Cl)C(Cl)(Cl)C5(Cl)C3(Cl)C1(Cl)C5(Cl)C24Cl (centres undefined)
active: [19] 0.148 µM
not listed: [10]
inactive: all other assays above

C[C@@H]1C[C@@H]([C@H](O)CC2CC(=O)NC(=O)C2)C(=O)[C@@H](C)C1
active: [1] 0.915 µM | [2] 2.9 µM | [3] 7.24 µM | [4] 12.9 µM | [5] 11.6 µM | [6] 31.2 µM | [7] 8.4 µM | [8] 2.79 µM | [9] 0.991 µM | [10] 4.67 µM | [11] 13.2 µM | [12] 3.35 µM | [18] 1.77 µM | [20] 6.73 µM | [13] 6.14 µM | [14] 5.63 µM | [15] 7.05 µM | [16] 4.48 µM | [17] 17.9 µM

C[C@]12CCC(=O)C[C@@H]1CC[C@@H]1[C@@H]2CC[C@]2(C)[C@@H](O)CC[C@@H]12
active: [13] 19.8 µM | [15] 26 µM | [16] 19 µM
not listed: [18] | [19]
inactive: all other assays above

O=c1[nH]c(=O)[nH]c(=O)[nH]1
not listed: [19] | [20]
inactive: all other assays above

CC(C)CCCCCCOC(=O)c1ccccc1C(=O)OCCCCCCC(C)C
active: [6] 1.58 µM
not listed: [18] | [19]
inactive: all other assays above

ClC1=C(Cl)[C@]2(Cl)[C@H]3[C@H]([C@H]4C=C[C@H]3C4)[C@@]1(Cl)C2(Cl)Cl
active: [1] 6.26 µM | [2] 1.16 µM | [8] 2.86 µM | [13] 5.73 µM
not listed: [19] | [20]
inactive: all other assays above

O=[N+]([O-])c1ccc2c3c(cccc13)CC2
active: [7] 11.4 µM
not listed: [18] | [19] | [20]
inactive: all other assays above

CN(C)N=O
not listed: [18] | [19] | [20]
inactive: all other assays above

CCOP(=S)(OCC)Oc1nc(Cl)c(Cl)cc1Cl
active: [1] 7.1 µM | [2] 13.3 µM | [12] 20 µM | [16] 20 µM
not listed: [19] | [20]
inactive: all other assays above

COc1cc(-c2ccc(N)c(OC)c2)ccc1N
active: [1] 19.2 µM | [16] 19.2 µM | [17] 19.2 µM
inactive: [1] | [2] | [3] | [4] | [5] | [6] | [7] | [8] | [9] | [11] | [12] | [18] | [20] | [13] | [14] | [15] | [16] | [17]
